Data taken from PubChem BioAssay (Tox21).
Where “and” joins values, the source holds several entries; their conditions need not be identical. Identical values can stand only once. Results filed as inconclusive are left out. Entries that show only a call come without a potency. A structure can be active in one record and inactive in another. Calls of active or inactive are those of the source. Unless noted, calls come from the whole dose curve; as a rule, active = well fitted curve in the direction sought with a large enough effect in the repeat runs; inconclusive = weak or mixed curves; inactive = no such curve, though single readings can be large; an effect the other way counts as inactive or inconclusive.

What was measured:
[1] = qHTS assay to identify small molecule agonists of the peroxisome proliferator-activated receptor delta (PPARd) signaling pathway - cell viability counter screen (AID 743211); note: nearly all actives have a fitted effect of over 55% in size; note: potency is the fitted concentration of half-maximal effect
Summary of the method: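 Viability was measured as CellTiter-Glo luminescence (30 min, room temperature) in the same wells as the beta-lactamase readout. GeneBLAzer PPARd UAS-bla HEK293H cells received compound after 5 h plating and were incubated 17 h at 37 C.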

[2] = qHTS assay to identify small molecule antagonists of the peroxisome proliferator-activated receptor delta (PPARd) signaling pathway - cell viability counter screen (AID 743213); note: nearly all actives have a fitted effect of over 50% in size; note: potency is the fitted concentration of half-maximal effect
Summary of the method: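 CellTiter-Glo was added to PPARd-bla HEK293H wells following 17 h compound treatment in the presence of 300 nM L165041. Luminescence was recorded after 30 min at room temperature.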

[3] = target: Peroxisome proliferator-activated receptor delta (Homo sapiens) (UniProt Q03181); assay: qHTS assay to identify small molecule antagonists of the peroxisome proliferator-activated receptor delta (PPARd) signaling pathway (AID 743215; active = well fitted inhibition curve with a large enough effect in the signal ratio in the repeat runs, not every such curve was filed as active; the % refers to the signal ratio;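 note: cells stimulated with agonist L165041 at 300 nM final during compound exposure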; note: potency is the fitted concentration of half-maximal effect)
Summary of the method: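 Read-out is beta-lactamase FRET fluorescence, measured 2 h after substrate addition at room temperature. Beforehand, UAS-bla HEK293H cells carrying the PPARd reporter were exposed to compounds with L165041 at 300 nM final for 17 h at 37 C.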

[4] = qHTS assay to identify small molecule agonists of the farnesoid-X-receptor (FXR) signaling pathway - cell viability counter screen (AID 743218); note: nearly all actives have a fitted effect of over 45% in size; note: potency is the fitted concentration of half-maximal effect
Summary of the method: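 HEK 293T FXR-bla cells; 5 h pre-incubation, 16 h compound exposure at 37 C; LiveBLAzer substrate 2 h RT, then CellTiter-Glo 30 min RT, luminescence.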

[5] = qHTS assay to identify small molecule antagonists of the vitamin D receptor (VDR) signaling pathway - cell viability counter screen (AID 743225); note: nearly all actives have a fitted effect of over 50% in size; note: potency is the fitted concentration of half-maximal effect
Summary of the method: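 Cytotoxicity counter screen read by CellTiter-Glo luminescence (30 min, room temperature) in the same wells as the VDR-bla antagonist readout. HEK 293T VDR-UAS-bla cells had 16 h at 37C with compound and 3 nM (final) 1-alpha,25-dihydroxyvitamin D3, then 2 h with FRET substrate.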

[6] = qHTS assay to identify small molecule agonists of the NFkB signaling pathway - cell viability counter screen (AID 1159515; calls by dose curve; note: nearly all actives have a fitted effect of over 55% in size; note: potency is the fitted concentration of half-maximal effect)
Summary of the method: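 Luminescence from CellTiter-Glo (30 min, room temperature) gives viability, measured in the same wells as the beta-lactamase reporter read. Cells were NFkB-bla ME-180, 2,000 per well, treated 5 hr with compounds.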

[7] = qHTS assay to identify small molecule agonists of the endoplasmic reticulum stress response signaling pathway - cell viability counter screen (AID 1159517; calls by dose curve; note: nearly all actives have a fitted effect of over 50% in size; note: potency is the fitted concentration of half-maximal effect)
Summary of the method: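 CellTiter-Glo was added to wells already read for beta-lactamase FRET, and luminescence was recorded 30 min later. Cells: ESRE-bla HeLa, 1,500 per well, compound exposure 5 hr at 37 C.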

[8] = qHTS assay to identify small molecule antagonists of the retinoid-related orphan receptor gamma (ROR-gamma) signaling pathway - cell viability counter screen (AID 1159520); note: nearly all actives have a fitted effect of over 50% in size; note: potency is the fitted concentration of half-maximal effect
Summary of the method: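 Tet-on ROR gamma CHO cells (1,000/well) were plated 4 hr, given compounds in DMSO for 2 hr at 37 C, then induced with 1 uM final doxycycline for 16 hr. Viability was read as ATP by CellTiter-Glo luminescence after 30 min.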

[9] = qHTS assay to identify small molecule agonists of the AP-1 signaling pathway - cell viability counter screen (AID 1159525; calls by dose curve; note: nearly all actives have a fitted effect of over 55% in size; note: potency is the fitted concentration of half-maximal effect)
Summary of the method: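 ME-180 AP-1-bla, 2500 cells/well, Opti-MEM + 0.5% dialyzed FBS; overnight 37 °C; cpd 15-pt titration, 5 h 37 °C; CellTiter-Glo 30 min RT; luminescence read; normalised to TOAB and DMSO controls.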

[10] = target: Bile acid receptor (Homo sapiens) (UniProt Q96RI1); assay: qHTS assay to identify small molecule antagonists of the farnesoid-X-receptor (FXR) signaling pathway (AID 743217; active = well fitted inhibition curve with a large enough effect in the signal ratio in the repeat runs, not every such curve was filed as active; the % refers to the signal ratio)
Summary of the method: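 HEK 293T FXR-UAS-bla, 5000 cells/well; compound + CDCA 50 uM final; 16 h, 37 °C; B/G FRET substrate 2 h RT; fluorescence.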

[11] = target: Bile acid receptor (Homo sapiens) (UniProt Q96RI1); assay: qHTS assay to identify small molecule agonists of the farnesoid-X-receptor (FXR) signaling pathway (AID 743220; active = well fitted activation curve with a large enough effect in the signal ratio in the repeat runs, not every such curve was filed as active; the % refers to the signal ratio)
Summary of the method: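 Beta-lactamase reporter under UAS control in GeneBLAzer FXR HEK 293T cells (5000/well) measured with LiveBLAzer FRET substrate after 2 h at room temperature. Compound exposure lasted 16 h at 37C.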

[12] = qHTS assay to identify small molecule antagonists of the farnesoid-X-receptor (FXR) signaling pathway - cell viability counter screen (AID 743221; active = well fitted cell-killing curve with a large enough effect in the repeat runs, not every such curve was filed as active; note: nearly all actives have a fitted effect of over 50% in size; note: potency is the fitted concentration of half-maximal effect)
Summary of the method: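 Cytotoxicity counter screen run in the FXR-bla reporter wells: HEK 293T cells exposed to compound with 50 uM (final) chenodeoxycholic acid for 16 h, 37 C, then viability measured by CellTiter-Glo luminescence after 30 min, room temperature.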

[13] = qHTS assay to identify small molecule agonists of the vitamin D receptor (VDR) signaling pathway - cell viability counter screen (AID 743224); note: nearly all actives have a fitted effect of over 50% in size; note: potency is the fitted concentration of half-maximal effect
Summary of the method: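 Luminescence from CellTiter-Glo, read after 30 min at room temperature, reports viability of VDR-bla cells treated with compounds for 16 h at 37C in the wells used for the beta-lactamase FRET read.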

[14] = target: Nuclear receptor ROR-gamma (Homo sapiens) (UniProt P51449); assay: qHTS assay to identify small molecule antagonists of the retinoid-related orphan receptor gamma (ROR-gamma) signaling pathway (AID 1159521; note: nearly all actives have a fitted effect of over 50% in size; note: potency is the fitted concentration of half-maximal effect)
Summary of the method: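 Antagonist read-out: drop in luminescence (ONE-Glo) from an RORE-LUC reporter in CHO cells with doxycycline-inducible ROR-gamma; 2 hr compound pretreatment, 1 uM doxycycline, 16 hr incubation at 37 C.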

[15] = target: Peroxisome proliferator-activated receptor delta (Homo sapiens) (UniProt Q03181); assay: qHTS assay to identify small molecule agonists of the peroxisome proliferator-activated receptor delta (PPARd) signaling pathway (AID 743212; calls by dose curve)
Summary of the method: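 A PPARd-bla HEK293H line with beta-lactamase under an Upstream Activator Sequence is treated with compounds at 37 C. Substrate loading for 2 h at room temperature precedes the fluorescence measurement.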

[16] = qHTS assay to identify small molecule agonists of the endoplasmic reticulum stress response signaling pathway (AID 1159516; active = well fitted activation curve with a large enough effect in the signal ratio in the repeat runs, not every such curve was filed as active; the % refers to the signal ratio; note: potency is the fitted concentration of half-maximal effect)
Summary of the method: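 Read-out is beta-lactamase cleavage of a FRET substrate (405 nm excitation; 460 and 530 nm emissions) in ESRE-bla HeLa cells after a 5 hr compound exposure at 37 C. Substrate incubation ran 2 hr at room temperature.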

[17] = qHTS assay to identify small molecule agonists of the AP-1 signaling pathway (AID 1159526; calls by dose curve)
[18] = target: Retinoic acid receptor RXR-alpha (Homo sapiens) (UniProt P19793); assay: qHTS assay to identify small molecule agonists of the RXR signaling pathway (AID 1159527; calls by dose curve; note: nearly all actives have a fitted effect of over 35% in size)
Summary of the method: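 Agonist-mode beta-lactamase reporter assay: HEK 293T RXR-alpha-UAS-bla cells treated 16 hr at 37 C with compounds, 9-cis retinoic acid as positive control. LiveBLAzer FRET substrate, 405 nm excitation, 460/530 nm emission.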

[19] = target: Vitamin D3 receptor (Homo sapiens) (UniProt P11473); assay: qHTS assay to identify small molecule agonists of the vitamin D receptor (VDR) signaling pathway (AID 743222; calls by dose curve)
Summary of the method: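 VDR-bla cells, 2,000/well; 4 h preincubation 37C; cpd (DMSO) 16 h; LiveBLAzer B/G substrate 2 h RT; fluorescence intensity read.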

[20] = target: Vitamin D3 receptor (Homo sapiens) (UniProt P11473); assay: qHTS assay to identify small molecule antagonists of the vitamin D receptor (VDR) signaling pathway (AID 743223; active = well fitted inhibition curve with a large enough effect in the signal ratio in the repeat runs, not every such curve was filed as active; the % refers to the signal ratio; note: potency is the fitted concentration of half-maximal effect)
Summary of the method: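 Antagonist mode: compound added to VDR-bla cells alongside agonist 1alpha,25-dihydroxyvitamin D3 (3 nM final), incubation 16 h at 37C. Read-out is LiveBLAzer FRET fluorescence, 2 h at room temperature.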

Sequence of Bile acid receptor (Homo sapiens) (Q96RI1 whole entry, looked up): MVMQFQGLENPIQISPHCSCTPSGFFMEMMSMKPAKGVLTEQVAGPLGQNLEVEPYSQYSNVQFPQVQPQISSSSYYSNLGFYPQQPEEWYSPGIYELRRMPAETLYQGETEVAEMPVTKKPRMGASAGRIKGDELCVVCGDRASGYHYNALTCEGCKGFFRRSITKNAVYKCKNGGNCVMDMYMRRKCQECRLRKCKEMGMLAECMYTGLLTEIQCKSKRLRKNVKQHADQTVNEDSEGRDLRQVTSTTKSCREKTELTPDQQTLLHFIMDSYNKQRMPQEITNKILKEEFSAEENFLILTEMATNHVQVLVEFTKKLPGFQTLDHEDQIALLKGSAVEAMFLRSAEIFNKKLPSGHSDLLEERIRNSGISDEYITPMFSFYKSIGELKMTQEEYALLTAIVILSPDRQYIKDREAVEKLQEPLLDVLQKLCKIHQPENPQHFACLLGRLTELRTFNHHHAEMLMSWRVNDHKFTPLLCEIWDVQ
Sequence of Peroxisome proliferator-activated receptor delta (Homo sapiens) (Q03181 whole entry, looked up): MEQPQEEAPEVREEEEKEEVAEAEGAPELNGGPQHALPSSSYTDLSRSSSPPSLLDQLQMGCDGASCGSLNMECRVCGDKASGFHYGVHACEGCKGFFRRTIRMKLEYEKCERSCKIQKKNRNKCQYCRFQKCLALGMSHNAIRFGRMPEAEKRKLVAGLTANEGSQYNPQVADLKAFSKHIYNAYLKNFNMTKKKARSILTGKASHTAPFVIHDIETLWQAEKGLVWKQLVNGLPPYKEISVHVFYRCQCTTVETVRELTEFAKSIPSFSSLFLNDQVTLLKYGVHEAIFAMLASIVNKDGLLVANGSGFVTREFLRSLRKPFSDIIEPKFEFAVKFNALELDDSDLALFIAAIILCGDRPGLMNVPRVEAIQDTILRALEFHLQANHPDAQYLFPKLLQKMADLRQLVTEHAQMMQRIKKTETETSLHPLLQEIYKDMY
Sequence of Retinoic acid receptor RXR-alpha (Homo sapiens) (P19793 whole entry, looked up): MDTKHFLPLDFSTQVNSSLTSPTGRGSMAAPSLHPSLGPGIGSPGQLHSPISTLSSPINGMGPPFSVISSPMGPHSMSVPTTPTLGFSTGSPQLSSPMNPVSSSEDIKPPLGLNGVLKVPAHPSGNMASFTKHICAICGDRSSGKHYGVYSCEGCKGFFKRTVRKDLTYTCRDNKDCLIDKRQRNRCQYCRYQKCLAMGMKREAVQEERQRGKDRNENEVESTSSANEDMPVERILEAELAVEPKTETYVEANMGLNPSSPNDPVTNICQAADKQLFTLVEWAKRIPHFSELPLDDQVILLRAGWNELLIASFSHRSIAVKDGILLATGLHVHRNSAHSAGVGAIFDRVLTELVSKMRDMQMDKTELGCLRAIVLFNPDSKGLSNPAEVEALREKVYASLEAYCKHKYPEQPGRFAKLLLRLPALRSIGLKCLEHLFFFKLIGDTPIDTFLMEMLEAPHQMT
Sequence of Vitamin D3 receptor (Homo sapiens) (P11473 whole entry, looked up): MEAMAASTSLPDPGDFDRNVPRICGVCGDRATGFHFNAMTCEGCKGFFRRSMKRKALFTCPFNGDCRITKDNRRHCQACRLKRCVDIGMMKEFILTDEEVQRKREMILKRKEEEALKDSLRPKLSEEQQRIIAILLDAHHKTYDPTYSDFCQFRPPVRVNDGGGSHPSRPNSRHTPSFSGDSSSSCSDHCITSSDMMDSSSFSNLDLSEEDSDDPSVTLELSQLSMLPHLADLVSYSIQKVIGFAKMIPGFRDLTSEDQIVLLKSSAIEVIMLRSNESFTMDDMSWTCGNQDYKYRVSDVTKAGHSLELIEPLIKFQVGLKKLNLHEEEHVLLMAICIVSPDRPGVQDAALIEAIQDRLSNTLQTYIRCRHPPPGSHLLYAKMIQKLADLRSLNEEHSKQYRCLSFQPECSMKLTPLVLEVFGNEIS

Structure (SMILES) | Potency [1] | Potency [2] | Potency [3] | Potency [4] | Potency [5] | Potency [6] | Potency [7] | Potency [8] | Potency [9] | Potency [10] | outcome [11] | Potency [12] | Potency [13] | Potency [14] | outcome [15] | Potency [16] | Potency [17] | Potency [18] | outcome [19] | Potency [20]
O=C1c2ccccc2C(=O)N1SC(Cl)(Cl)Cl | 38.3 µM (active) and 6.92 µM (active) | 21.6 µM (active) and 5.49 µM (active) | 19.5 µM (active) | 34.7 µM (active) | 34.2 µM (active) | inactive | inactive | 30.2 µM (active) and 21.7 µM (active) | inactive |  |  |  |  |  |  |  |  |  |  | 
CCCCNC(=O)OCC#CI |  |  |  |  | inactive | inactive | inactive | 54.2 µM (active) and 17.2 µM (active) | 54.7 µM (active) | inactive | inactive | inactive | 48.7 µM (active) and 43.6 µM (active) | 24.2 µM (active) |  |  |  |  |  | 
CCCCOC(=O)CCC(=O)OCCCC | inactive | inactive |  | inactive | inactive | inactive | inactive | inactive | inactive |  |  | inactive | inactive |  | inactive | inactive | inactive | inactive |  | 
[Cl-].[Cl-].[Hg+2] |  | 2.44 µM (active) and 1.74 µM (active) |  |  | 1.22 µM (active) and 3.47 µM (active) | 3.45 µM (active) and 49 µM (active) | 48.8 µM (active) | 48.3 µM (active) and 1.09 µM (active) | 4.88 µM (active) and 4.36 µM (active) |  |  | 2.18 µM (active) and 3.47 µM (active) | 773 nM (active) and 1.1 µM (active) |  |  |  |  |  |  | 
COc1ccc(C(=O)c2c(C)n(CCN3CCOCC3)c3ccccc23)cc1 | inactive | inactive | inactive |  | inactive | inactive | inactive | inactive | inactive |  |  | inactive | inactive |  | inactive | inactive | inactive |  |  | 
O=C(CCl)CCl | inactive and 54.9 µM (active) | inactive | inactive | inactive and 54.9 µM (active) | inactive | inactive | 43.6 µM (active) | 5.45 µM (active) | inactive |  |  | inactive | inactive |  | inactive |  |  | inactive | inactive | inactive
CC1(C)[C@H](C(=O)O[C@H](C#N)c2cccc(Oc3ccccc3)c2)[C@@H]1C=C(Br)Br |  | inactive |  |  | inactive | inactive | inactive | inactive | inactive |  |  | inactive | inactive | inactive |  |  |  |  |  | 
CC(Oc1cc(Cl)c(Cl)cc1Cl)C(=O)O (stereo not drawn) |  |  | inactive | inactive | inactive | inactive | inactive | inactive | inactive | inactive | inactive | inactive |  |  |  | inactive | inactive | inactive |  | 
Nc1ccccc1C(=O)OCC(O)CO (stereo not drawn) | inactive | inactive | inactive |  | inactive | inactive | inactive | inactive | inactive |  |  | inactive | inactive |  |  | inactive | inactive |  | inactive | inactive
CCCCCCCCCCCC[N+](C)(C)CCOc1ccccc1 |  | 17.4 µM (active) |  | 24.6 µM (active) | 21.9 µM (active) and 21.3 µM (active) | 13.8 µM (active) and inactive | 15.5 µM (active) and 19 µM (active) | 61.1 µM (active) | 49 µM (active) and 23.9 µM (active) |  |  | 49 µM (active) |  | 27.3 µM (active) |  |  |  |  | inactive | 
CCNC(=O)NC(=O)/C(C#N)=N/OC |  | inactive | inactive | inactive |  | inactive | inactive | inactive | inactive | inactive | inactive | inactive | inactive |  | inactive | inactive | inactive |  | inactive | 
Nc1cccc2ccccc12 | inactive | inactive | inactive | inactive | inactive | inactive | inactive | inactive | inactive |  |  | inactive | inactive | inactive | inactive |  |  | inactive |  | 
CN1CC[C@]23c4c5ccc(O)c4O[C@H]2[C@@H](O)C=C[C@H]3[C@H]1C5 |  | inactive |  |  | inactive | inactive | inactive | inactive | inactive |  |  | inactive | inactive |  |  | inactive | inactive | inactive | inactive | inactive
C#C[C@]1(O)CC[C@H]2[C@@H]3CCC4=CC(=O)CCC4=C3C=C[C@@]21CC | inactive | inactive |  |  |  | inactive | inactive | inactive | inactive |  |  |  |  |  |  | inactive | inactive | inactive |  | 
CCc1cnc(C2=NC(C)(C(C)C)C(=O)N2)c(C(=O)O)c1 (stereo not drawn) | inactive | inactive | inactive |  | inactive | inactive | inactive | inactive | inactive |  |  | inactive | inactive |  | inactive | inactive | inactive | inactive |  | inactive
CCC(C)Cl (stereo not drawn) |  | inactive |  | inactive | inactive | inactive | inactive | inactive | inactive |  |  | inactive | inactive |  |  | inactive | inactive | inactive |  | inactive
OC[P+](CO)(CO)CO | inactive | inactive |  |  |  | inactive | inactive | inactive | inactive |  |  | inactive | 55.6 µM (active) and inactive |  | inactive | 1.57 µM (active) | inactive |  | inactive | inactive
CCC(C)(C)c1ccc(O)c(C(C)(C)CC)c1 | 19.3 µM (active) and 19.5 µM (active) | 17.2 µM (active) and 38.9 µM (active) | inactive |  |  | 21.6 µM (active) and 21.9 µM (active) | 15.3 µM (active) and 21.9 µM (active) | 60.4 µM (active) | 12.2 µM (active) and 13.8 µM (active) |  |  | 19.5 µM (active) |  | 60.4 µM (active) and 48.6 µM (active) | inactive |  |  |  |  | 12.2 µM (active) and 17.4 µM (active)
